Measurements from PubChem BioAssay.
Calls of active or inactive are those of the source. Unless noted, how the calls were made is not given here.

Tests used:
[1] = tested on: Wnt5a (protein binding on small-molecule microarray); assay: small molecules binding Wnt5a protein – biophysical, small-molecule microarray, 635/667 nm fluorescence, primary screen (AID 1142); conditions: 635 nm fluorescence, higher = more signal;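 further: fluorescence read at 667 nm with signal to noise per printed feature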
[2] = ATP-based viability of Huh7 replicon cells – cell-based, CellTiter-Glo luminescence, basal, 48 h, cytotoxicity control for HCV replication inhibitor project, primary screen (AID 1143); conditions: higher = more signal, called active from +8 up or from −8 down;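 further: Huh7 hepatoma cells carrying a hepatitis C replication reporter with no stimulus; test concentration not given here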
[3] = Pseudomonas biofilm growth suppression – PAO1 strain, BacTiter-Glo luminescence, LB-PBS, primary screen (AID 1144); conditions: P. aeruginosa PAO1 biofilm, 12 h, higher = more signal
[4] = basal CRE-LacZ reporter activity in PC12 – cell-based, unstimulated, primary screen (AID 1145); conditions: no forskolin, luminescence, 4.5 h, higher = more signal, called active from +8 up or from −8 down
[5] = forskolin-driven CRE-LacZ activity in PC12 – cell-based, CRE-LacZ reporter, forskolin-stimulated, primary screen (AID 1146); conditions: luminescence, 4.5 h, higher = more signal, called active from +8 up or from −8 down;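 further: PC12 cells with 6xCRE LacZ reporter stimulated by forskolin 10 µM; beta-galactosidase reporter signal reflecting CREB driven transcription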
[6] = biological target: Streptavidin (Streptomyces avidinii) (UniProt P22629); assay: compounds binding control protein streptavidin – biophysical, small-molecule microarray, 635/667 nm fluorescence, artefact control for SMM compound annotation, primary screen (AID 1147); conditions: higher = more signal;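 further: signal reflects streptavidin binding to arrayed compounds as a control protein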
[7] = probe aInhba binding on compound microarray – biochemical, small-molecule microarray, 635/667 nm fluorescence, primary screen (AID 1148); conditions: higher = more signal;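 further: score merges 667nm spot fluorescence with signal-to-noise for antibody binding to printed compounds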
Torsin-1A (Homo sapiens) [8] = biological target: Torsin-1A (Homo sapiens) (UniProt O14656); assay: TOR1A wild-type binding on microarray – cell lysate, small-molecule microarray, lysate, 635/667 nm, primary screen (AID 1149); conditions: COS7 hTOR1A-WT lysate, 635 nm fluorescence, higher = more signal
Torsin-1A (Homo sapiens) [9] = biological target: Torsin-1A (Homo sapiens) (UniProt O14656); assay: torsin A mutant lysate binding on microarrays – cell lysate, small-molecule microarray, COS7 lysate, 635/667 nm fluorescence, primary screen (AID 1150); conditions: COS7 hTOR1A mutant lysate, 635 nm fluorescence, higher = more signal;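 further: score pools 667 nm emission and signal to noise measuring lysate protein binding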
[10] = tested on: Sonic hedgehog protein (Shh); assay: Sonic hedgehog microarray binding compounds – biochemical, small-molecule microarray, 635/667 nm fluorescence, primary screen (AID 1151); conditions: 635 nm fluorescence, higher = more signal;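 further: Shh protein binding to compounds spotted on small-molecule microarray slides; score combines spot fluorescence intensity with signal-to-noise across triplicate slides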
[11] = optical density shifts of acrAB sulA E. coli – strain DRC41, OD650, 48 h, E. coli filamentation inducer project, primary screen (AID 1152); conditions: higher = more signal, called active from +8 up or from −8 down;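 further: E. coli MC1000 strain DRC41 lacking acrAB efflux pump and sulA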
[12] = probe aLefty1 binding on compound microarray – biochemical, small-molecule microarray, 635/667 nm fluorescence, primary screen (AID 1153); conditions: higher = more signal;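 further: score merges spot fluorescence with signal-to-noise ratio from the scanned slide images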
[13] = plasmodial surface anion channel blockers, osmotic lysis – cell-based, P. falciparum Indochina, OD700, 1 h, primary screen (AID 1154); conditions: P. falciparum Indochina infected RBC osmotic lysis, higher = more signal, called active from +8 up or from −8 down
[14] = plasmodial surface anion channel blockers, osmotic lysis – cell-based, P. falciparum Indochina, OD700, 2 h, primary screen (AID 1155);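 further: lysis reports solute entry through the parasite surface anion channel PSAC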; conditions: P. falciparum Indochina infected erythrocytes, higher = more signal, called active from +8 up or from −8 down
[15] = changes in parasitized red cell lysis, either direction – P. falciparum Indochina, OD700, 3 h, PSAC antagonist project, primary screen (AID 1156); conditions: P. falciparum-infected erythrocytes, osmotic lysis, higher = more signal, called active from +8 up or from −8 down
[16] = plasmodial surface anion channel blockers, osmotic lysis – cell-based, P. falciparum Indochina, OD700, 18 h, primary screen (AID 1157); conditions: P. falciparum Indochina infected erythrocytes, osmotic lysis OD700, 18 h; higher = more signal, called active from +8 up or from −8 down
[17] = S6 kinase pathway phospho-S6 level changes – cell-based, A549, cytoblot, luminescence, serum-stimulated, primary screen (AID 1158); conditions: 5 h, higher = more signal;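 further: serum-stimulated A549 lung adenocarcinoma cells; signal is phosphorylated S6 detected by cytoblot immunostaining with HRP secondary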
[18] = biological target: NADPH oxidase 2 (Homo sapiens) (UniProt P04839); assay: compounds shifting NOX2 Amplex Red fluorescence – cell-based, HEK293-NOX2, PMA-stimulated, NOX inhibitor project, primary screen (AID 1159); conditions: 45 min, higher = more signal, called active from +8 up or from −8 down; further: test concentration not given here
[19] = biological target: NADPH oxidase 4 (Homo sapiens) (UniProt Q9NPH5); assay: compounds shifting NOX4 Amplex Red fluorescence – cell-based, HEK293-NOX4, tetracycline-induced, NOX inhibitor project, primary screen (AID 1160); conditions: HEK293-NOX4, Amplex Red H2O2 fluorescence, 45 min; higher = more signal, called active from +8 up or from −8 down
[20] = biological target: NADPH oxidase 5 (Homo sapiens) (UniProt Q96PH1); assay: compounds shifting NOX5 Amplex Red fluorescence – cell-based, HEK293-NOX5, NOX inhibitor project, primary screen (AID 1161); conditions: HEK293-NOX5, ionomycin, 45 min, higher = more signal
Sequence of NADPH oxidase 5 (Homo sapiens) (Q96PH1 whole entry, looked up): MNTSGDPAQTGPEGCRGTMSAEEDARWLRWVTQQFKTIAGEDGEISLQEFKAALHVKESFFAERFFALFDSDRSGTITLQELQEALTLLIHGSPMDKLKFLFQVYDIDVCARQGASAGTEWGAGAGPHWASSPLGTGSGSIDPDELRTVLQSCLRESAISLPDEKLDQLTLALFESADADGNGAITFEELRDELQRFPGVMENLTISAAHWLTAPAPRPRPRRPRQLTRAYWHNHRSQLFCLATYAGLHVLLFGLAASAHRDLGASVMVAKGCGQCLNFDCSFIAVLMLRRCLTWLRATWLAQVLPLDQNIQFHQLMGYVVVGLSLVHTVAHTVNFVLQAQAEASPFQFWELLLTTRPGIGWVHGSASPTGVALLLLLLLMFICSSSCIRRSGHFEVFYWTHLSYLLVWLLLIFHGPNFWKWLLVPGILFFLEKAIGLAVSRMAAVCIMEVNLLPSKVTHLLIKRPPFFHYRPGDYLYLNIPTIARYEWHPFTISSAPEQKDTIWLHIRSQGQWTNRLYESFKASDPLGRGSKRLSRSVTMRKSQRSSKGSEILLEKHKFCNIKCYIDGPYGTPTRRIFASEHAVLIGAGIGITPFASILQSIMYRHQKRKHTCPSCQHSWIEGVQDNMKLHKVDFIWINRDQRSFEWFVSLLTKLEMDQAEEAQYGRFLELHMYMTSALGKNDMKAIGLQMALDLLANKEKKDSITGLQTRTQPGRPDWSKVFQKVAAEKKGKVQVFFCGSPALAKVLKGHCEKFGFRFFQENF

Sequence of Torsin-1A (Homo sapiens) (O14656 whole entry, looked up): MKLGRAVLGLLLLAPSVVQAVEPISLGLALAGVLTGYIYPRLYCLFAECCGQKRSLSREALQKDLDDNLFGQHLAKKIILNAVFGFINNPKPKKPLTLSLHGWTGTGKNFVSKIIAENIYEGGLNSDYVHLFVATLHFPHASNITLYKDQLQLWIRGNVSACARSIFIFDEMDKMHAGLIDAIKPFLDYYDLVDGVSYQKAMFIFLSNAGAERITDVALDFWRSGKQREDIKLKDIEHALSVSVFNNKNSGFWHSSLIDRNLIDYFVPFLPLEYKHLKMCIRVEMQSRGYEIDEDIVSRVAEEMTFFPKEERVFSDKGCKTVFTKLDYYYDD
Sequence of Streptavidin (Streptomyces avidinii) (P22629 whole entry, looked up): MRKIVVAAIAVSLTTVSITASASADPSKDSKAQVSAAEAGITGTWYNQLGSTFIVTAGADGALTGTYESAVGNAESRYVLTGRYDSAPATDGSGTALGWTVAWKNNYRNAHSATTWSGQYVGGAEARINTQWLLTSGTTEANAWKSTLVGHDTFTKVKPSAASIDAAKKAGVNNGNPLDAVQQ
Sequence of NADPH oxidase 4 (Homo sapiens) (Q9NPH5 whole entry, looked up): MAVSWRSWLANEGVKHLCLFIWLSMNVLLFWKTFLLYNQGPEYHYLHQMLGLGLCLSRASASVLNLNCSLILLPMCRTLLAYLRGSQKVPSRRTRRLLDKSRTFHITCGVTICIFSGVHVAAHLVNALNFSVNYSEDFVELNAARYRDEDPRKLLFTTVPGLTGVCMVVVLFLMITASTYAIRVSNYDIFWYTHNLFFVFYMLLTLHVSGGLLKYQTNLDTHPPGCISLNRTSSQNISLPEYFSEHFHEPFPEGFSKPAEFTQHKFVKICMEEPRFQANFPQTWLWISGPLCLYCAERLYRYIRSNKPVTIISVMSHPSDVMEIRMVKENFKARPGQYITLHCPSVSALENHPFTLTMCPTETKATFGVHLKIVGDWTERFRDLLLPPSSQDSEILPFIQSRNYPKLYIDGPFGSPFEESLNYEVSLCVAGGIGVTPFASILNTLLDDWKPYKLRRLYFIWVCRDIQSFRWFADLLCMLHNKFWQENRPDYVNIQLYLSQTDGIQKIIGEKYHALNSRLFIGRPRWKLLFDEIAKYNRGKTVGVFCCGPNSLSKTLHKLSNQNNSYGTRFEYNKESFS
Sequence of NADPH oxidase 2 (Homo sapiens) (P04839 whole entry, looked up): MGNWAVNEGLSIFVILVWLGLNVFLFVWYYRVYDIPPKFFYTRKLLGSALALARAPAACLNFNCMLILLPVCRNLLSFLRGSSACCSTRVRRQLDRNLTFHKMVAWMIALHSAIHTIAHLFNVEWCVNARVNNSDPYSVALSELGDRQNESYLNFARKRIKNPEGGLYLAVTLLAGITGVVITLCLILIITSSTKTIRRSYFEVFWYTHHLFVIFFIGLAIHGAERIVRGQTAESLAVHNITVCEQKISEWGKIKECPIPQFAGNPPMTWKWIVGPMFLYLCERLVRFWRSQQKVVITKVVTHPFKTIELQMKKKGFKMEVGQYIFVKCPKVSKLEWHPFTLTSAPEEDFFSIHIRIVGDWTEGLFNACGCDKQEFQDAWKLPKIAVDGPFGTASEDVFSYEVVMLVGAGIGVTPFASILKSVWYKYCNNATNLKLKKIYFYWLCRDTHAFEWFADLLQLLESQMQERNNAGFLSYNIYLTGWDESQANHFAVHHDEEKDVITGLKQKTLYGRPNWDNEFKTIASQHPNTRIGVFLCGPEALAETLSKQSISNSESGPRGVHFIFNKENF

SMILES	composite z-score [1]	z-score [2]	z-score [3]	z-score [4]	z-score [5]	composite z-score [6]	composite z-score [7]	composite z-score (Torsin-1A (Homo sapiens) [8])	composite z-score (Torsin-1A (Homo sapiens) [9])	composite z-score [10]	z-score [11]	composite z-score [12]	z-score [13]	z-score [14]	z-score [15]	z-score [16]	z-score [17]	z-score [18]	z-score [19]	z-score [20]
O=C1OC[C@@H](c2ccccc2)N2CC(/C=C/c3ccccc3)=CC12 (stereo not given in full)	-0.82	-2.59 (inactive)	0.476 (inactive)	0.945 (inactive)	-1.57 (inactive)	-0.274	-0.239	-0.872	-1.31	-1.05	-0.107 (inactive)	-0.469	18.1 (active)	3.85 (inactive)	2.22 (inactive)	1.55 (inactive)	-0.126	0.724 (inactive)	-0.598 (inactive)	0.967
C=CCN1C(=O)[C@@]2(CCC(=O)OC(C)(C)C)N=C(c3ccc(OCCCO)cc3)O[C@H]2c2ccccc21	0.228	-4.68 (inactive)	0.324 (inactive)	0.573 (inactive)	-2.25 (inactive)	0.57	0.0588	-0.0862	0.0147	0.832	0.46 (inactive)	0.466	36.7 (active)	36.3 (active)	3.79 (inactive)	13.2 (active)	0.0444	-2.82 (inactive)	0.413 (inactive)	-0.917
NCCCCCCNC(=O)[C@H]1C[C@H]2C(=O)N[C@@H](Cc3ccccc3)C(=O)N2[C@H]1c1ccc(O)cc1	0.21	0.277 (inactive)	-0.652 (inactive)	-1.48 (inactive)	-1.24 (inactive)	1.38	0.103	2.14	0.394	1.07	1.42 (inactive)	-0.0094	4.21 (inactive)	-0.243 (inactive)	0.731 (inactive)	-2.2 (inactive)	0.316	1.81 (inactive)	1.38 (inactive)	2.31
COc1cc2c(cc1OC)CN(C(=O)[C@@H]1[C@H]3C(=O)O[C@H](c4ccccc4)[C@H](c4ccccc4)N3[C@H](c3ccccc3OCCO)[C@@]13C(=O)Nc1ccc(C#CC4(O)CCCCCC4)cc13)CC2	0.0109	-2.91 (inactive)	-0.0135 (inactive)	-0.788 (inactive)	-0.749 (inactive)	0.445	-0.0523	0.825	0.827	0.791	2.01 (inactive)	-0.2	3.46 (inactive)	2.47 (inactive)	1.26 (inactive)	2.21 (inactive)	0.454	1.73 (inactive)	0.934 (inactive)	2.25
COc1ccc([Si](C)(C)[C@H]2[C@H](CCO)O[C@@]3(C(=O)N(Cc4cccc(N5CCCCC5=O)c4)c4ccccc43)[C@@H]2C)cc1	0.416	-7.87 (inactive)	-1.05 (inactive)	2.39 (inactive)	-1.82 (inactive)	0.569	-0.116	-0.0387	0.299	1.5	-0.205 (inactive)	0.102	5.16 (inactive)	1.94 (inactive)	0.558 (inactive)	1.38 (inactive)	0.781	-5.46 (inactive)	-1.46 (inactive)	0.189
CC(C)N1CC=CC23O[C@@H]4C=CCOC(=O)[C@@H]4[C@H]2C(=O)N(C(C)CO)[C@@H]3C1=O (stereo not given in full)	-0.517	0.394 (inactive)	0.995 (inactive)	-0.619 (inactive)	-0.544 (inactive)	-0.23	-0.161	-1.33	-1.43	-0.753	-0.32 (inactive)	0.233	0.287 (inactive)	0.0397 (inactive)	0.112 (inactive)	0.111 (inactive)	0.74	0.67 (inactive)	0.266 (inactive)	0.393
COc1cc(CO)cc(I)c1O[C@H]1C=C(C(=O)NCCO)C[C@@H](NCc2ccccc2F)[C@@H]1O	-0.145	-0.466 (inactive)	-0.251 (inactive)	9.26 (active)	-1.22 (inactive)	-0.0401	-0.128	0.235	-0.175	0.485	1.96 (inactive)	-0.117	22.2 (active)	4.37 (inactive)	3.59 (inactive)	1.09 (inactive)	0.51	0.0575 (inactive)	-0.344 (inactive)	-1.69
COc1ccc(C(O)C2C=CC3C(=O)N(Cc4ccccc4)C(=O)C3N2n2cnnc2)c2ccccc12 (stereo not given)	-0.795	-3.64 (inactive)	0.038 (inactive)	-0.126 (inactive)	-0.138 (inactive)	-0.677	-0.0136	1.95	0.432	-0.237	-0.855 (inactive)	0.425	0.782 (inactive)	-0.11 (inactive)	1.57 (inactive)	-1.58 (inactive)	2.01	-2.98 (inactive)	-0.674 (inactive)	-3.65
COCCOC(=O)N1C(=O)[C@@]2(c3cc(C#CCC(C(=O)OC)C(=O)OC)ccc31)[C@H](c1ccc(OCCO)cc1)N1[C@H](c3ccccc3)[C@H](c3ccccc3)OC(=O)[C@H]1[C@@H]2C(=O)N1CCN(c2ncccn2)CC1	0.672	-4.96 (inactive)	-1.65 (inactive)	-1.42 (inactive)	-0.912 (inactive)	0.945	0.122	1.19	0.6	2.09	1.89 (inactive)	0.297	6.55 (inactive)	1.35 (inactive)	0.14 (inactive)	-0.0311 (inactive)	1.72	-0.105 (inactive)	-1.13 (inactive)	-4.4
